According to PubChem BioAssay (EPA / NIEHS):
Activity calls are given as the source filed them. The calls were made as follows: active = hit-call score of the fitted dose curve at least 0.9, where 1 is the maximum; inactive = score below 0.9.

How the values were obtained:
[1] = APR_HepG2_NuclearSize_24hr: Apredica 24-hour HepG2 Assay for Nuclear Size (AID 2282907); settings: high-content imaging, actives raise or lower the signal
Summary of the method: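 HepG2 human liver cells were exposed for 24 hr to compounds at 0.39–200 uM (ten concentrations, duplicate) in 0.5% v/v DMSO. They were then formaldehyde-fixed, Triton-permeabilized and Hoechst 33342-stained, and nuclear diameter was imaged at 20x. Bidirectional fits were made against DMSO.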

[2] = APR_HepG2_CellLoss_24hr: Apredica 24-hour HepG2 Assay for Cell Loss (AID 2282908); settings: high-content imaging;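 as to AC50: fit in both directions so a hit may be cell loss or gain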
Summary of the method: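 Compounds were tested at 0.39–200 uM in duplicate with 0.5% v/v DMSO final. Cells were then fixed in 3.7% formaldehyde, Hoechst 33342 nuclei were imaged at 20x by HCS, and cell number was fitted bidirectionally against DMSO.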

[3] = APR_HepG2_MicrotubuleCSK_24hr: Apredica 24-hour HepG2 Assay for Microtubule CSK Stabilty (AID 2282909); settings: HepG2 microtubule cytoskeleton imaging, actives raise or lower the signal
Summary of the method: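 HepG2 cells exposed 24 h to compounds at 0.39–200 uM (duplicate, 0.5% v/v DMSO final), then fixed, permeabilized and immunostained for alpha-tubulin with Hoechst 33342. Cytoskeleton imaged at 20x; bidirectional fit versus DMSO baseline.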

[4] = APR_HepG2_MitoticArrest_24hr: Apredica 24-hour HepG2 Assay for Mitotic Arrest (AID 2282910); settings: high-content imaging, actives raise or lower the signal
Summary of the method: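 Compounds are dosed onto HepG2 cells across ten concentrations up to 200 uM for 24 hr. Cells are then fixed in 3.7% formaldehyde, permeabilised, and labelled for phospho-histone H3 and nuclei; images are scored by cell cycle analysis and fitted bidirectionally relative to DMSO.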

[5] = APR_HepG2_MitoMembPot_24hr: Apredica 24-hour HepG2 Assay for Mitochondrial Membrane Potential (AID 2282911); settings: imaging, actives raise or lower the signal
Summary of the method: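 Mitochondrial membrane potential imaged via MitoTracker Red CMXRos (250 nM, 30 min pre-fixation) in fixed HepG2 cells with Hoechst nuclear identification. Ten concentrations 0.39–200 uM, 24 h treatment, 0.5% DMSO; CCCP as positive control.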

[6] = APR_HepG2_MitoMass_24hr: Apredica 24-hour HepG2 Assay for Mitochondrial Mass (AID 2282912); settings: high-content imaging, actives raise or lower the signal
Summary of the method: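 Human HepG2 liver cells were exposed for 24 hr to compounds at 0.39–200 uM (duplicates, 0.5% v/v DMSO final). They were stained live with 250 nM MitoTracker Red CMXRos for 30 min, fixed in 3.7% formaldehyde, and imaged by HCS fluorescence; signals were fitted bidirectionally against DMSO.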

[7] = APR_HepG2_p53Act_24hr: Apredica 24-hour HepG2 Assay for p53 Activation (AID 2282913); settings: high-content imaging, actives raise or lower the signal;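 also: p53 protein immunofluorescence averaged per cell in HepG2 with Hoechst nuclei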
Summary of the method: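 Fluorescence imaging of formaldehyde-fixed HepG2 cells labelled for p53 and with Hoechst, 24 h after dosing (0.39–200 uM, duplicate wells, 0.5% v/v DMSO). Signal fitted in both directions relative to DMSO.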

[8] = APR_HepG2_CellCycleArrest_72hr: Apredica 72-hour HepG2 Assay for Cell Cycle Arrest (AID 2282914); settings: high-content imaging, actives raise or lower the signal
Summary of the method: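 Read-out: nuclear DNA content from Hoechst 33342 high-content imaging (20x, six fields/well) after 3.7% formaldehyde fixation, fitted bidirectionally against DMSO. Treatment was 72 h in HepG2, ten concentrations 0.39–200 uM, duplicate, 0.5% DMSO.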

[9] = APR_HepG2_CellLoss_72hr: Apredica 72-hour HepG2 Assay for Cell Loss (AID 2282915); settings: high-content imaging
Summary of the method: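 Cell number comes from Hoechst 33342-labelled nuclei, imaged at 20x after 3.7% formaldehyde fixation. Dosing was 0.39–200 uM, ten concentrations in duplicate, 0.5% DMSO final, for 72 h. Bidirectional fit relative to DMSO baseline.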

Structure (SMILES)	outcome [1]	outcome [2]	outcome [3]	outcome [4]	outcome [5]	outcome [6]	outcome [7]	outcome [8]	outcome [9]	AC50 [2]	AC50 [3]	AC50 [4]	AC50 [9]	AC50 [5]	AC50 [8]
CCCCOC(=O)c1ccccc1C(=O)O	inactive	inactive	inactive	inactive	inactive	inactive	inactive	inactive	inactive						
S=C1NCCN1	inactive	inactive	inactive	inactive	inactive	inactive	inactive	inactive	inactive						
COP(=O)(OC)OC(Br)C(Cl)(Cl)Br (centres undefined)	inactive				inactive	inactive		inactive		45 µM (active)	34.1 µM (active)	34.2 µM (active)	29.7 µM (active)		
Nc1nc(N)nc(NC2CC2)n1	inactive	inactive	inactive	inactive	inactive	inactive	inactive	inactive	inactive						
CCNc1nc(Cl)nc(NC(C)(C)C#N)n1	inactive	inactive	inactive	inactive	inactive	inactive	inactive	inactive	inactive						
Cc1ccn2nc(S(=O)(=O)Nc3c(F)cccc3F)nc2n1	inactive	inactive	inactive	inactive	inactive	inactive		inactive	inactive						
CN1COCN(Cc2cnc(Cl)s2)C1=N[N+](=O)[O-]	inactive	inactive	inactive	inactive	inactive	inactive	inactive	inactive	inactive						
C#CC(C)(C)NC(=O)c1cc(Cl)cc(Cl)c1	inactive	inactive	inactive	inactive	inactive	inactive	inactive	inactive					69.1 µM (active)		
CON=C(C(=O)OC)c1ccccc1CON=C(C)c1cccc(C(F)(F)F)c1	inactive	inactive	inactive	inactive		inactive	inactive	inactive					3.36 µM (active)	1.07 µM (active)	
CCOP(=S)(OCC)Oc1ccc2c(C)c(Cl)c(=O)oc2c1	inactive	inactive	inactive		inactive	inactive	inactive	inactive				114 µM (active)	49.1 µM (active)		
CCCSP(=O)(OCC)Oc1ccc(Br)cc1Cl (centres undefined)	inactive			inactive	inactive	inactive	inactive	inactive		108 µM (active)	113 µM (active)		114 µM (active)		
N#CSCSC#N	inactive		inactive	inactive	inactive	inactive	inactive	inactive	inactive	13.6 µM (active)					
O=c1ccc(=O)[nH][nH]1	inactive	inactive	inactive	inactive	inactive	inactive	inactive	inactive	inactive						
O=C(O)c1cc(Oc2ccc(C(F)(F)F)cc2Cl)ccc1[N+](=O)[O-]	inactive	inactive	inactive	inactive	inactive	inactive		inactive	inactive						
CCc1cccc(C)c1N(C(=O)CCl)C(C)COC (centres undefined)	inactive	inactive	inactive	inactive	inactive	inactive	inactive	inactive					106 µM (active)		
COP(=O)(OC)SCn1c(=O)oc2cc(Cl)cnc21	inactive			inactive	inactive	inactive	inactive			32.9 µM (active)	30.2 µM (active)		37.8 µM (active)		47.4 µM (active)

Structure (SMILES)	outcome [1]	outcome [2]	outcome [3]	outcome [4]	outcome [5]	outcome [6]	outcome [7]	outcome [8]	outcome [9]	AC50 [2]	AC50 [3]	AC50 [4]	AC50 [9]	AC50 [5]	AC50 [8]
CCOP(=O)(NC(C)C)Oc1ccc(SC)c(C)c1 (centres undefined)	inactive	inactive	inactive	inactive	inactive	inactive	inactive	inactive					89.2 µM (active)		
CC(C)[C@H](C(=O)O[C@H](C#N)c1cccc(Oc2ccccc2)c1)c1ccc(Cl)cc1	inactive	inactive	inactive	inactive	inactive	inactive	inactive	inactive	inactive						
CCC(=O)Nc1ccc(Cl)c(Cl)c1	inactive	inactive	inactive	inactive	inactive	inactive	inactive	inactive	inactive						
CCc1cccc(CC)c1N(COC)C(=O)CCl	inactive				inactive	inactive		inactive		92.5 µM (active)	55.7 µM (active)	62.4 µM (active)	17.2 µM (active)		
CCCCSP(=O)(SCCCC)SCCCC	inactive	inactive	inactive	inactive	inactive	inactive	inactive	inactive					87.3 µM (active)		
CCCSP(=O)(OCC)SCCC	inactive	inactive	inactive	inactive	inactive	inactive		inactive	inactive						
Nc1c(Cl)cc([N+](=O)[O-])cc1Cl	inactive	inactive	inactive	inactive	inactive	inactive		inactive					95.3 µM (active)		
C[N+]1(C)CCCCC1	inactive	inactive	inactive	inactive	inactive	inactive	inactive	inactive	inactive						
CCc1cnc(C2=NC(C)(C(C)C)C(=O)N2)c(C(=O)O)c1 (centres undefined)	inactive	inactive	inactive	inactive	inactive	inactive		inactive	inactive						
CCOP(=O)(SC(C)CC)N1CCSC1=O (centres undefined)	inactive	inactive	inactive	inactive	inactive	inactive		inactive	inactive						
CNC(=O)Oc1cccc2c1OC(C)(C)O2	inactive		inactive	inactive	inactive	inactive	inactive	inactive		83.8 µM (active)			86.6 µM (active)		
CCOP(=O)(OCC)Oc1cc(C)nc(C(C)C)n1	inactive	inactive	inactive	inactive	inactive	inactive	inactive	inactive	inactive						
C=C(C)[C@H]1Cc2c(ccc3c2O[C@@H]2COc4cc(OC)c(OC)cc4[C@@H]2C3=O)O1	inactive		inactive	inactive		inactive				15.7 µM (active)			12.8 µM (active)	0.295 µM (active)	0.283 µM (active)
CNC(=O)ON=C(SC)C(=O)N(C)C	inactive	inactive	inactive	inactive	inactive	inactive	inactive	inactive					100 µM (active)		
CC(C1CC1)C(O)(Cn1cncn1)c1ccc(Cl)cc1 (centres undefined)	inactive	inactive	inactive	inactive	inactive	inactive	inactive	inactive	inactive						
CNC(=O)ON=C(C)SC	inactive	inactive	inactive	inactive	inactive	inactive	inactive	inactive	inactive						
